Mcl-1 Bim block: inhibitors of Bim-Mcl-1 interaction, human; Q07820; Bead-based flow cytometry, Bim peptide-Mcl-1 binding; inhibition, % at 10 µM; 190,000 compounds, 0.1% hits; in the data active = inhibition above about 40%
Target sequence (Q07820 whole entry, looked up): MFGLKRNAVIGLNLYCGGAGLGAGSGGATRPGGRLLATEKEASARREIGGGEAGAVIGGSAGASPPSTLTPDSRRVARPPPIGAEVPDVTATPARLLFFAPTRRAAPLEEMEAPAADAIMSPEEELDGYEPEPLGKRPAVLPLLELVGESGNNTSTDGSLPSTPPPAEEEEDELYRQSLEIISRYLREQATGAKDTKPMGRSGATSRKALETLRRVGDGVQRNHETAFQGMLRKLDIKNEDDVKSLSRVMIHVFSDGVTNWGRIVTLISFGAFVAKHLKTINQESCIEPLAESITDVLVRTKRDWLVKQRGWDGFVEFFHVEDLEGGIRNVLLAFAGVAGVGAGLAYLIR
Mcl1 Noxa PPI: disrupts binding of human Mcl-1 to Noxa peptide. Q07820. TR-FRET Mcl-1/Noxa peptide binding, 2 h. inhibition, % at 21.7 µM. 220,000 compounds, 1.5% hits. AID 1022;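 active = compounds that cut the protein-peptide binding signal by more than 50% relative to plate controls in a single-dose test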;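 also: His-tagged Mcl-1 with rhodamine Noxa BH3 peptide and terbium anti-His antibody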
MCL1-BIM inh: inhibitors of human MCL1 binding to BIM-BH3 peptide | Q07820 | GST-MCL1 / FITC-Bim-BH3 fluorescence polarization | inhibition, % at 10.9 µM | 320,000 compounds, 0.68% hits | AID 2057;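 active = inhibition above the mean inhibition of all tested compounds plus 3 SD, set per campaign, cut at about 40% in these data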;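 also: higher means more loss of mP so more displacement of Bim peptide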
Mcl1-Bid inh: disrupts binding of human Mcl-1 to Bid peptide | inhibition, % at 21.7 µM | 220,000 compounds, 0.97% hits | Q07820 | AID 1021 | TR-FRET Mcl-1/Bid-Dy647 peptide binding, 1536-well;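 active = compounds that cut the binding signal by more than half at the single screening dose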;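 also: His-tagged Mcl-1 with europium anti-His antibody binding Bid BH3 peptide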
14-3-3 Bad inh: disrupts binding of bovine 14-3-3 zeta to phospho-Bad peptide | inhibition, % at 21.7 µM | AID 781 | 220,000 compounds, 0.71% hits | P63103 | TR-FRET 14-3-3zeta/Dy647-pBad peptide displacement, 1 h;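 active = inhibition above about 70%, limit read from the data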
Target sequence (P63103 whole entry, looked up): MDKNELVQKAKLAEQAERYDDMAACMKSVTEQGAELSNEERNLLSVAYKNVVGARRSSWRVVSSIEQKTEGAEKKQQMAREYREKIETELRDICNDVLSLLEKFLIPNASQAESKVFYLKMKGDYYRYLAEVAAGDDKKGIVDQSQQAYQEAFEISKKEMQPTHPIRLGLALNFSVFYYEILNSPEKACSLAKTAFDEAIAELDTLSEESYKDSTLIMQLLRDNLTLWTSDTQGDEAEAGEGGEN
Numbers stand for hits; i = inactive; nt = no result given; [ ] = another dose, or the depositor's remark. Compounds with a hit are over-represented: about 2.5% of the library has one in this group of screens.

SMILES | Mcl-1 Bim block | Mcl1 Noxa PPI | MCL1-BIM inh | Mcl1-Bid inh | 14-3-3 Bad inh
Cc1ccc(S(=O)(=O)CCC(=O)OCC(=O)Nc2ncc(Cl)cc2Cl)cc1 | i | i | i | 87 | i
Clc1ccc(OCCn2ccnc2)c(Cl)c1 | i | i | i | i | i
CCOc1ccc(C(=O)Nc2nnc(NC(=S)Nc3ccccc3)s2)cc1 | 64 | i | i | i | i
COc1ccc(NC(=O)/C(C#N)=C/c2ccc[nH]2)c(OC)c1 | nt | nt | i | nt | nt
CCOC(=O)C1=C(Cc2ccc(OC)cc2)C(=O)c2ccccc2C1=O | i | i | nt | i | i
O=C(c1ccco1)N1CCN(C(=O)c2cc(-c3ccccn3)nc3ccc(Cl)cc23)CC1 | i | 64.4 | i | i | i
COc1ccc(NC(=S)NC2CC3CCC(C2)N3Cc2ccco2)cc1 (configuration not stated) | i | i | i | i | i
COc1cc(O)c(/C=N/NC(=O)c2ccncc2)c(OC)c1[N+](=O)[O-] | i | 53 | i | i | i
CCCc1ccc(/C=C2\C(=O)c3ccccc3C(O)=C2C(=O)OCC)cc1 | i | 88.0 | i | i | i
CN(CCCC[C@H](CNCc1ccc(-c2ccccc2)cc1)N1C[C@H](c2ccccc2)N(CCc2ccc(Cl)c(Cl)c2)C(=O)C1=O)Cc1ccc(-c2ccccc2)cc1 | nt | i | nt | 60.7 | i
c1ccc(-c2ccc(OCCOCCn3cncn3)cc2)cc1 | i | i | i | i | 73
CCCc1cc(=O)[nH]c(Nc2ccc(O)cc2)n1 | i | i | i | i | i
O=S(=O)(Nc1ccccc1OC(F)F)c1ccc(S(=O)(=O)N2CCCC2)cc1 | nt | nt | i | nt | nt
Cc1nn(-c2ccccc2)c(C)c1C(=O)OCC(=O)NCc1ccco1 | i | i | i | i | i
O=C(Cc1ccccc1)Nc1ccc(N2CCCCC2)cc1 | i | 61 | i | i | i
COc1ccccc1Cn1c(=O)c2ccccc2n2c(SCc3csc(C)n3)nnc12 | i | i | i | i | i
Cc1ccc(NC(=O)C(=O)Nc2ccc(C)cn2)nc1 | i | i | i | i | i
C#CCn1cc(/C=N/NC(=O)COc2cccc3cccnc23)c2ccccc21 | i | 70 | i | 86 | 92[fluorescence artefact?]
O=C(NCCOc1ccccc1)C1Nc2ccc(OC(F)(F)F)cc2C2C=CCC12 (configuration not stated) | nt | nt | i | nt | nt
O=C(O)c1ccccn1 | nt | nt | i | nt | nt
Cc1ccc(Nc2ncnc3c2oc2ccccc23)cc1 | i | i | i | i | 72
Clc1cccc(-c2nnc(SC/C=C/c3ccccc3)n2Cc2ccco2)c1 | i | i | i | i | i
O=C(O)Cn1c(-c2cscn2)nc2ccccc21 | i | i | i | i | 72
COc1ccc(Nc2cc(C)nc3ccccc23)cc1 | i | i | i | i | i
O=C(Cn1c(-c2cscn2)nc2ccccc21)Nc1ccc2ccccc2c1 | i | i | i | i | i
SMILES | Mcl-1 Bim block | Mcl1 Noxa PPI | MCL1-BIM inh | Mcl1-Bid inh | 14-3-3 Bad inh
O=C(CC1CCCC1)N1CCN(S(=O)(=O)c2ccccc2)CC1 | nt | nt | i | nt | nt
Cc1c(NC(=O)CN2CCN(c3ccccc3)CC2)c(=O)n(-c2ccccc2)n1C | i | i | i | i | i
CC(=O)c1c(O)c2ccccc2n(C)c1=O | i | 51.4 | i | i | i
COC(=O)Nc1ccc(S(=O)(=O)NCc2ccccn2)cc1 | i | 82 | i | i | i
CCC(C)[C@@H](CN(N=O)[C@@H](Cc1ccccc1)CN(C)N=O)N(CCc1ccccc1)N=O (some centres not stated) | i | i | i | i | i
O=C(O)Cn1c2c(c3ccccc31)CCCC2 | i | i | 48 | i | i
COc1ccc(S(=O)(=O)N(C)CC(=O)N2CCC(C(N)=O)CC2)cc1 | i | i | i | i | i
COc1ccccc1N1CCN(/N=C/c2cc(OC)c(O)c(OC)c2)CC1 | i | 54.5 | i | i | i
CC1CCN(C(=O)C(C)Sc2nc(-c3ccccc3)cc(C(F)(F)F)n2)CC1 (configuration not stated) | i | i | i | i | i
O=C(Nc1ccc(F)cc1)Nc1ccc(Oc2ncnc3cc(Cl)ccc23)nc1 | nt | i | i | 91.9 | i
CCn1c(CSc2nnc(-c3cccnc3)n2-c2ccccc2C)nc2cc(C(=O)O)ccc21 | i | i | i | i | i
Cc1ccc(-c2nn(C)c(=O)c3ccccc23)cc1CNC(=O)Cn1nc(-c2ccccc2)c2ccccc2c1=O | i | i | nt | 76.6 | i
COc1cc(OC)cc(C(=O)/C=C2\Sc3ccccc3N2C)c1 | i | i | i | i | i
CC(=O)c1sc2nc(CSc3nnnn3-c3ccccc3)[nH]c(=O)c2c1C | i | 95.5 | i | i | i
CC(C)CNC(=O)C1Nc2ccc(C(F)(F)F)cc2C2C=CCC12 (configuration not stated) | nt | nt | i | nt | nt
CCOC(=O)c1ccc(NC(=O)COc2ccccc2OC)cc1 | i | i | i | i | 83
CC(C)(C)c1cccc(Oc2nn[nH]n2)c1 | i | i | i | i | 79
O=C(O)CCN1C(=O)/C(=C\c2ccc(OCc3ccccc3)c(OCc3ccccc3)c2)SC1=S | nt | nt | i | nt | nt
COc1ccc(C=NCCC2(O)CC(C)N(C)CC2C)cc1 (configuration not stated) | i | i | 41 | i | i
COc1ccc(-n2c(=O)cc(N3CCN(Cc4ccccc4)CC3)[nH]c2=O)cc1 | i | i | i | i | i
CC(Sc1n[nH]c(N)n1)C(=O)Nc1ccc(Cl)cn1 (configuration not stated) | i | i | i | i | i
COc1ccc(C(=O)Nc2nc3ccc4nc(C)sc4c3s2)cc1 | i | 53 | i | i | i
N=C1/C(=C\c2ccc(-c3cccc(Cl)c3)o2)C(=O)N=C2SC=C(c3ccccc3)N12 | i | 51.4 | i | i | i
CCn1cc(/C=C/C(=O)c2ccc(O)cc2)c(C)n1 | i | i | i | i | i
Cc1ccc(S(=O)(=O)N(C)CCCC(=O)Nc2cccc3ccccc23)cc1 | i | i | i | i | i
SMILES | Mcl-1 Bim block | Mcl1 Noxa PPI | MCL1-BIM inh | Mcl1-Bid inh | 14-3-3 Bad inh
CCC(=O)Nc1ccc(S(=O)(=O)Nc2nccs2)cc1 | nt | nt | i | nt | nt
O=C(Nc1nc(-c2ccccn2)cs1)c1ccc([N+](=O)[O-])o1 | nt | 90 | i | i | i
CCN1CCN(CCOCCOc2ccccc2-c2ccccc2)CC1 | i | i | i | i | 71
COc1ccc(CNCC(=O)Nc2ccccc2-n2cccc2)cc1 | i | i | i | i | i
CC(C)(O)c1cc(=O)sc2nc3ccccc3n12 | i | i | i | i | i
CN(C)C(CNC(=S)Nc1ccccc1)c1cccnc1 (configuration not stated) | i | i | i | i | i
CC(=O)Nc1ccc(C(=O)Nc2nc(-c3ccccn3)cs2)cc1 | i | 70 | i | i | i
CCOc1ccc(C(=O)Nc2nnn(CC)n2)cc1 | 62 | i | i | i | i
O=C(/C=C/c1ccccc1Cl)c1ccc[nH]1 | i | i | i | i | i
COc1cc(/C=N/NC(=O)c2nc(-c3ccccc3)n(-c3ccccc3)n2)ccc1O | i | i | i | i | i

Screens (PubChem)
